# Results taken from PubChem BioAssay (NCATS).
# Unmarked numbers belong to inactive results. Results filed as inconclusive are left out. The source made the active and inactive calls. Unless noted, the call rests on the fitted dose curve; in most records, active means well fitted curve in the direction sought with a large enough effect; inconclusive means small, poorly fitted or top-dose-only effect, or another doubt; inactive means no such curve, though single readings can be large; an effect the other way counts as inactive or inconclusive.
# How the values were obtained:
# [1] = Cytotoxicity counterscreen for inhibitors of SARS-CoV-2 cell entry (AID 1645845; calls by dose curve; further: nearly all actives have a fitted effect of over 50% in size)
# Method in brief: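 48 h compound treatment (after 1 h preincubation), HEK293-ACE2 cells, 37 C/5% CO2; ATP luminescence endpoint; normalized to cell wells and media blanks.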
# [2] = VSVG counterscreen qHTS to identify inhibitors of SARS-CoV-2 cell entry (AID 1645847; calls by dose curve; further: potency means the concentration at half of the fitted maximal effect; nearly all actives have a fitted effect of over 65% in size)
# Method in brief: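 HEK293-ACE2 cells (Expi293F stably expressing human ACE2) were pretreated with compound for 1 h at 37 °C, then infected with MLV-based VSV-G pseudotyped particles for 48 h. Luciferase luminescence was normalized to VSV-G PP and bald PP wells.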
# [3] = molecular target: Cytochrome P450 2C9 (Homo sapiens) (UniProt P11712); experiment: qHTS Assay for Inhibitors and Substrates of Cytochrome P450 2C9 (AID 883); further: on the % scale 0 is the no-effect control and ±100 the full control effect; nearly all actives have a fitted effect of over 60% in size
# Sequence of Cytochrome P450 2C9 (Homo sapiens) (P11712 whole entry, looked up): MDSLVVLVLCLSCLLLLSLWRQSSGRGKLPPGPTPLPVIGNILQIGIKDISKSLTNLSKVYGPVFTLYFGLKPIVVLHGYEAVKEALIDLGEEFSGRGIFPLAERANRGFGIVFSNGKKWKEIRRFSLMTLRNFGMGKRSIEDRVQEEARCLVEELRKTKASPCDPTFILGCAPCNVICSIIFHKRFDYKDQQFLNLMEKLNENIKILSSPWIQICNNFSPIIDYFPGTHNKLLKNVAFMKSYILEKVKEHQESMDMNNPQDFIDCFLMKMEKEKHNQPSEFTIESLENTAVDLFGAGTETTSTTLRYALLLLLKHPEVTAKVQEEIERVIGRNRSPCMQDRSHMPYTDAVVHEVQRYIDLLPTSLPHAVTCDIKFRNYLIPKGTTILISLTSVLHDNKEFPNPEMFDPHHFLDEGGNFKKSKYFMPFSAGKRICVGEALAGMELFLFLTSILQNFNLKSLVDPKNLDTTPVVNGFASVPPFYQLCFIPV
# Method in brief: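 Turnover of Luciferin-H (100uM, KM) by 10nM human CYP2C9 was measured over 60 min at 37C with NADPH regeneration; inhibitors and some substrates reduce luminescence. Data normalized to sulphaphenazole 57uM.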
# [4] = molecular target: Cytochrome P450 2D6 (Homo sapiens) (UniProt P10635); experiment: qHTS Assay for Inhibitors and Substrates of Cytochrome P450 2D6 (AID 891);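 further: luciferin methyl ether substrate demethylated by CYP2D6 with NADPH regeneration; on the % scale 0 is the no-effect control and ±100 the full control effect; nearly all actives have a fitted effect of over 60% in size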
# Sequence of Cytochrome P450 2D6 (Homo sapiens) (P10635 whole entry, looked up): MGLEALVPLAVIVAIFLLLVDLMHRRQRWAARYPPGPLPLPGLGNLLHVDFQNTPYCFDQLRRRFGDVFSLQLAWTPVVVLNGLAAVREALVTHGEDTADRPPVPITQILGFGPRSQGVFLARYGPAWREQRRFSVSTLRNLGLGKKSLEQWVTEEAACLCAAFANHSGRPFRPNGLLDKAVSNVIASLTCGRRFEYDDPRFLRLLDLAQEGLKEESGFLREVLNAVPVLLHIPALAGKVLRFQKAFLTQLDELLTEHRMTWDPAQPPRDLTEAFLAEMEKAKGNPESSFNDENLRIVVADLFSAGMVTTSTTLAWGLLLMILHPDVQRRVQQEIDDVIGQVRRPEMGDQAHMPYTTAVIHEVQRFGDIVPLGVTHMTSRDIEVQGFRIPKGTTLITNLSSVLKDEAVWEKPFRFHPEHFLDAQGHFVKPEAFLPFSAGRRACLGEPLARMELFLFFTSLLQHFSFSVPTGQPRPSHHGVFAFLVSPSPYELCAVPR
# Method in brief: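 Human CYP2D6 (5 nM) with 30 uM Luciferin-ME EGE (at Km) in 100 mM KPO4, compound preincubated 10 min, then NADPH regeneration system for 60 min at room temperature. Luciferin read by luminescence; normalized to 1.43 uM quinidine.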
# [5] = molecular target: D(1A) dopamine receptor (Homo sapiens) (UniProt P21728); experiment: HTS Assay for Allosteric Agonists of the Human D1 Dopamine Receptor: Primary Screen for Potentiators (AID 488982); further: potency means the concentration at half of the fitted maximal effect
# Sequence of D(1A) dopamine receptor (Homo sapiens) (P21728 whole entry, looked up): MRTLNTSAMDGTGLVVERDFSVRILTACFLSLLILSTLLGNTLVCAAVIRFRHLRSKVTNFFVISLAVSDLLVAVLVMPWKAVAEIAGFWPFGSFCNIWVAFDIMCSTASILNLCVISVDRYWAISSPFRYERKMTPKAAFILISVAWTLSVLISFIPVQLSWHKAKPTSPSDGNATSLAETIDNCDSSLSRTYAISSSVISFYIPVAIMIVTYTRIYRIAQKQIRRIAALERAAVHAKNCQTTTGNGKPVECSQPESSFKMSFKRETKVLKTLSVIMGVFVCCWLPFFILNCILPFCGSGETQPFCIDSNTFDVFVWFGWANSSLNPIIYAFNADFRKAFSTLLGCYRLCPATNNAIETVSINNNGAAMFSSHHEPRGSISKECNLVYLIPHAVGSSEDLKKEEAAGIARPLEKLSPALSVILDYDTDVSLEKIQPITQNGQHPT
# Method in brief: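 Calcium flux in an inducible, force-coupled HEK293 Trex D1 line (overnight at 30 C): agonist mode is the 180 s kinetic read after compound; potentiator mode is the following 180 s read after dopamine at EC20.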
# [6] = molecular target: DNA dC->dU-editing enzyme APOBEC-3G (Homo sapiens) (UniProt Q9HC16); experiment: qHTS for inhibitors of Vif-A3G interactions: Validation (AID 588379); further: potency means the concentration at half of the fitted maximal effect
# Sequence of DNA dC->dU-editing enzyme APOBEC-3G (Homo sapiens) (Q9HC16 whole entry, looked up): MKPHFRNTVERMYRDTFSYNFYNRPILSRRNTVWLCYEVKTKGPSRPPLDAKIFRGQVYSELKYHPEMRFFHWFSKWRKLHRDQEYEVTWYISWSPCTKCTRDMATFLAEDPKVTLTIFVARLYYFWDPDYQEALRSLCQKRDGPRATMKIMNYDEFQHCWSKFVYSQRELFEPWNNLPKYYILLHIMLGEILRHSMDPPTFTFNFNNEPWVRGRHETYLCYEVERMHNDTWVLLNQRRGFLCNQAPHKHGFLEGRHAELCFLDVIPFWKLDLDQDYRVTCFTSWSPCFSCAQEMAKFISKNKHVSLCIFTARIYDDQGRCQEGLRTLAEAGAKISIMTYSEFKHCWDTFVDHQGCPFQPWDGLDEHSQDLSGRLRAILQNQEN
# Method in brief: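 HeLa cells stably expressing Vif and A3G-eYFP, 700 cells/well, incubated overnight at 37 deg C, then exposed to compound overnight at 37 deg C. Inhibition of Vif-mediated degradation read as increased yellow fluorescence (Ex 488/Em 500-530) by laser-scanning cytometry.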
# [7] = qHTS for differential inhibitors of proliferation of Plasmodium falciparum line D10 (AID 1877);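 further: potency means the concentration at half of the fitted maximal effect; parasites grown with compound for 72 h before DNA staining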
# [8] = molecular target: ATP-dependent DNA helicase Q1 (Homo sapiens) (UniProt P46063); experiment: qHTS Validation Assay for Inhibitors of RecQ-Like Dna Helicase 1 (RECQ1) (AID 2353); further: potency means the concentration at half of the fitted maximal effect
# Method in brief: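 50 nM RECQ1T1 preincubated 15 min with compound in Tris pH 8.0 buffer with MgCl2, DTT, Tween-20 and 2.5 ug/ml poly(dI-dC); started with 200 nM TAMRA/BHQ-2 forked duplex and 2 mM ATP. Unwinding read as fluorescence (525/598 nm), two reads 2 h apart.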
# [9] = molecular target: DNA polymerase III PolC-type (Bacillus subtilis (strain 168)) (UniProt P13267); experiment: qHTS Validation Assay for the Inhibitors of DNA Replication in Gram-Positive Bacteria (AID 485295); further: potency means the concentration at half of the fitted maximal effect
# Sequence of DNA polymerase III PolC-type (Bacillus subtilis (strain 168)) (P13267 whole entry, looked up): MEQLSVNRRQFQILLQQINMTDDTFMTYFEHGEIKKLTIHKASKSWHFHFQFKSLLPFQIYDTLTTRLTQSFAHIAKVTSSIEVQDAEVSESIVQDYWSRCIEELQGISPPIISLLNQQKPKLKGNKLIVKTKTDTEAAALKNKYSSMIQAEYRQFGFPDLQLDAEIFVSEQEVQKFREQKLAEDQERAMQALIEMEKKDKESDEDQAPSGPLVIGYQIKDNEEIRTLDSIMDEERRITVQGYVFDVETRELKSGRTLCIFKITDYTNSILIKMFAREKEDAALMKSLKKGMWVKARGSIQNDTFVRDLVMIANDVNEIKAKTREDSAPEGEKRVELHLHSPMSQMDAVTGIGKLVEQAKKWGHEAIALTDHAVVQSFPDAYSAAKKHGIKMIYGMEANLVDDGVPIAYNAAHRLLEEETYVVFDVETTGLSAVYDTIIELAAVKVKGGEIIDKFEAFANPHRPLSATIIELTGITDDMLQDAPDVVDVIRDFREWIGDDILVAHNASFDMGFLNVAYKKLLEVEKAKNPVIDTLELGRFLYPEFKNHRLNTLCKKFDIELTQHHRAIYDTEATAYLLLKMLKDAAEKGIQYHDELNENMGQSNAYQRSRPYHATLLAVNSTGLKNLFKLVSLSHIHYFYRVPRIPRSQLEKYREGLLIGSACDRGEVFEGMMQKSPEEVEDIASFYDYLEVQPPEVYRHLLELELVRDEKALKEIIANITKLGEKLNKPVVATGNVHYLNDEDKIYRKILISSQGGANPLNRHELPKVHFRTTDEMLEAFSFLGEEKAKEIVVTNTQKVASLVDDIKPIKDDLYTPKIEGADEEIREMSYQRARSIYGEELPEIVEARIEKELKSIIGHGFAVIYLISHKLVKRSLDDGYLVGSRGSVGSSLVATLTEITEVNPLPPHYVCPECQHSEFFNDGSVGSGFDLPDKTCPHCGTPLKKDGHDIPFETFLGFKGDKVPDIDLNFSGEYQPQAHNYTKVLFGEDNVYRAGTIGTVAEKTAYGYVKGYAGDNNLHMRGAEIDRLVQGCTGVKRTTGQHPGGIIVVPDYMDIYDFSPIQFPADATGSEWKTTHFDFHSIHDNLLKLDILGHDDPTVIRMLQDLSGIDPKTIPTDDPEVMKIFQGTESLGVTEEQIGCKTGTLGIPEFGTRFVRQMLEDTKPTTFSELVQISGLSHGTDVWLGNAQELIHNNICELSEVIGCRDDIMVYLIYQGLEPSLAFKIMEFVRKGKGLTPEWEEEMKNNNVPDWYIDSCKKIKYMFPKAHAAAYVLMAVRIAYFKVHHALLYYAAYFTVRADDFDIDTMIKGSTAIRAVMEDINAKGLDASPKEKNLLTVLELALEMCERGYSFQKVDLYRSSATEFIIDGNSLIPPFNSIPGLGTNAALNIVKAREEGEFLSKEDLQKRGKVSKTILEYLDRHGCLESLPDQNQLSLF
# Method in brief: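 Reconstituted B. subtilis holoenzyme (Pol III, beta clamp, SSB, primase) was preincubated with compound at room temperature, then given single-stranded circular M13Gori plus dNTPs and NTPs. EDTA-containing PicoGreen stopped the reaction, and dsDNA product was read by fluorescence.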
# [10] = Quantitative high throughput screen for delayed death inhibitors of the malarial parasite plastid, 96 hour incubation (AID 488745); further: potency means the concentration at half of the fitted maximal effect; nearly all actives have a fitted effect of over 70% in size
# Method in brief: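 P. falciparum carrying an integrated firefly luciferase reporter, grown in erythrocytes (2% hematocrit, 0.1% parasitemia final) in RPMI 1640/0.5% Albumax, was exposed to compound for 96 h (two generations) at 37 C, 5% CO2. Luminescence decrease indicated growth inhibition.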
# [11] = Quantitative high throughput screen for delayed death inhibitors of the malarial parasite plastid, 48 hour incubation (AID 488752); further: potency means the concentration at half of the fitted maximal effect; nearly all actives have a fitted effect of over 65% in size
# Method in brief: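 Erythrocytes infected with P. falciparum carrying an integrated firefly luciferase reporter (2% hematocrit, 0.1% parasitemia final) were exposed to compounds in RPMI 1640/0.5% Albumax for 48 h at 37 C, 5% CO2. Growth inhibition was scored as reduced luminescence.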
# [12] = molecular target: Peptidyl-prolyl cis-trans isomerase NIMA-interacting 1 (Homo sapiens) (UniProt Q13526); experiment: qHTS Validation Assay to Find Inhibitors of Pin1 (AID 504536; active means well fitted inhibition curve with a large enough effect in the polarisation, with a control signal flat, not every such curve was filed as active; the % refers to the polarisation; further: potency means the concentration at half of the fitted maximal effect)
# Sequence of Peptidyl-prolyl cis-trans isomerase NIMA-interacting 1 (Homo sapiens) (Q13526 whole entry, looked up): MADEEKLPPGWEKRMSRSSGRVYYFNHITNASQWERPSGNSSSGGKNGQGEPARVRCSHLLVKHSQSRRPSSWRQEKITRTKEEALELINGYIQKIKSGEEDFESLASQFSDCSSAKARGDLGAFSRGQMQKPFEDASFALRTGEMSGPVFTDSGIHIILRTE
# Method in brief: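 Fluorescence polarization competition: compounds (titration) displace HiFluor-488-labeled Pin1-1b peptide from Pin1 (0.3 uM final) in pH 7.5 HEPES buffer with DTT, 10 min at room temperature; %Activity normalized to no-enzyme wells, curves fitted.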
# [13] = molecular target: Phosphoglycerate kinase, glycosomal (Trypanosoma brucei brucei) (UniProt P07378); experiment: qHTS Validation Assay to Find Inhibitors of Phosphoglycerate Kinase (AID 504547); further: potency means the concentration at half of the fitted maximal effect
# Method in brief: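 Inhibition of the enzyme is judged by a Kinase-Glo Plus luminescent signal following a one-hour incubation at room temperature. Because 1,3-BPG is unstable, it is made in situ by GAPDH at 100nM final; no-PGK wells define the baseline.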
# [14] = qHTS assay to identify small molecules that stimulate interleukin-8 (IL-8) secretion (AID 651758; active means well fitted activation curve with a large enough effect in the signal ratio; the % refers to the signal ratio; further: 0% is about no effect)
# Method in brief: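 Secreted IL-8 measured by TR-FRET sandwich (cryptate and XL665 antibodies) from THP-1 cells exposed to compound overnight (16 hrs, 37 C).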
# [15] = molecular target: Estrogen receptor (Homo sapiens) (UniProt P03372); experiment: qHTS assay for small molecule agonists of estrogen receptor alpha signaling (AID 588514; calls by dose curve;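 further: 0% = vehicle only and 100% = reference agonist; nearly all actives have a fitted effect of over 70% in size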)
# Sequence of Estrogen receptor (Homo sapiens) (P03372 whole entry, looked up): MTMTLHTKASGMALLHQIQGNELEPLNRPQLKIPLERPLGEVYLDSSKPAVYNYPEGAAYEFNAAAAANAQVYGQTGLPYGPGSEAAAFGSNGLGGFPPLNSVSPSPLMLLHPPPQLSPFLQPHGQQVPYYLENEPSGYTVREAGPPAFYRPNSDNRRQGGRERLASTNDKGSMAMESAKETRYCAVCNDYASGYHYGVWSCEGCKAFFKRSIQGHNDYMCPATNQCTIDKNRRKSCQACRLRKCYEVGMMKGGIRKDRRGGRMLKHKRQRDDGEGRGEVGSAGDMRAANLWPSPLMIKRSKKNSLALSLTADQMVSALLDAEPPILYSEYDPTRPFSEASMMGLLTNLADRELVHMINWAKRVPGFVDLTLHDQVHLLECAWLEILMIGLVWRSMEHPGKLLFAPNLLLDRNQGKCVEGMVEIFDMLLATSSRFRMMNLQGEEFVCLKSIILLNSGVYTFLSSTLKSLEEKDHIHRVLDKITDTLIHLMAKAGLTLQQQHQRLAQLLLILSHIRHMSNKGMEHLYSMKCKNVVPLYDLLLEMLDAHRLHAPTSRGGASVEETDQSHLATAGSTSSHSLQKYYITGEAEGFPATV
# Method in brief: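 ER-alpha-UAS-bla GripTite HEK 293 cells in medium with 2% charcoal/dextran-treated FBS were treated with compound titrations at 37 C for 18 hrs; beta-lactamase reporter read by CCF4 fluorescence after 2 hrs at RT.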
# [16] = Validation screen for small molecules that induce DNA re-replication in MCF 10A normal breast cells (AID 463097); further: potency means the concentration at half of the fitted maximal effect; nearly all actives have a fitted effect of over 60% in size
# Method in brief: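 Readout: Hoechst nuclear fluorescence intensity, 405 ex / 500-530 em, by scanning plate imager; re-replication scored as increase in nuclei with elevated DNA content. Cells exposed to compound 48 hr, 37 C, 5% CO2 beforehand.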
# [17] = molecular target: Thioredoxin reductase 1, cytoplasmic (Rattus norvegicus) (UniProt O89049); experiment: qHTS Assay for Inhibitors of Mammalian Selenoprotein Thioredoxin Reductase 1 (TrxR1) (AID 488773); details: Potency: inhibition; further: nearly all actives have a fitted effect of over 40% in size; further: potency means the concentration at half of the fitted maximal effect
# Sequence of Thioredoxin reductase 1, cytoplasmic (Rattus norvegicus) (O89049 whole entry, looked up): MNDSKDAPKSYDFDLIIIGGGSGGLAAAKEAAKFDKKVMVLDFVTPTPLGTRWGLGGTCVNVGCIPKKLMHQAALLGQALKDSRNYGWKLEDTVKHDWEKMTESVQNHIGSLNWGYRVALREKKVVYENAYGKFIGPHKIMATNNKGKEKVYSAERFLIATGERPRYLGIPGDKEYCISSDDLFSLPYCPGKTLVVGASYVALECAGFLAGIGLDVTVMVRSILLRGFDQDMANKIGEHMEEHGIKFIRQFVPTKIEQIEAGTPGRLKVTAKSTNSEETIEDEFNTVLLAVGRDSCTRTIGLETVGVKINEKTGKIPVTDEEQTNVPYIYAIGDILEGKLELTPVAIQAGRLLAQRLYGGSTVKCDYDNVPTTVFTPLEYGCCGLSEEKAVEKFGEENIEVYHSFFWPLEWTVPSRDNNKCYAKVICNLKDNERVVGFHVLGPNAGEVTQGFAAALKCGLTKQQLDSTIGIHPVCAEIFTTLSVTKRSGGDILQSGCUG
# Method in brief: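 Steps: enzyme (90 nM) plus NADPH (400 uM final), 5 min at ~22 deg C; compound added, 15 min; selenite (400 uM final) added; fluorescence followed for 8 min. Concentration-response curves derived from the normalized delta values.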
# [18] = molecular target: DNA repair nuclease/redox regulator APEX1 (Homo sapiens) (UniProt P27695); experiment: qHTS Validation Assay for Inhibitors of the Human Apurinic/apyrimidinic Endonuclease 1 (APE1) (AID 1705; further: potency means the concentration at half of the fitted maximal effect)
# Sequence of DNA repair nuclease/redox regulator APEX1 (Homo sapiens) (P27695 whole entry, looked up): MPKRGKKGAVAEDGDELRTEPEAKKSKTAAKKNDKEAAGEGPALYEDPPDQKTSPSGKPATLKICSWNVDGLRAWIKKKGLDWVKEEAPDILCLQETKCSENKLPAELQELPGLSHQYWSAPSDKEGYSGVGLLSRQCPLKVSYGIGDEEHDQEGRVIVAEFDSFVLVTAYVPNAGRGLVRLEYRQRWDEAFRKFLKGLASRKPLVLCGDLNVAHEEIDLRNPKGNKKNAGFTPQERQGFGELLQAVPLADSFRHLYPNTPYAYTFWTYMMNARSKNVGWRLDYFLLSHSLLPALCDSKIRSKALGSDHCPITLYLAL
# Method in brief: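 Human APE1 was preincubated with compound for 15 min at room temperature, then 50 nM (final) THF-abasic double-stranded DNA substrate bearing 5'-TAMRA and 3'-BHQ-2 was added. Incision-driven fluorescence rise (ex 525/em 598 nm) was read kinetically.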
# [19] = qHTS Assay for Identifying Gametocytocidal Compounds (AID 743244);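 further: on the % scale 0 is the no-effect control and ±100 the full control effect; actives lower the fluorescent signal which means gametocytes are killed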; details: P. falciparum 3D7 stage III-V gametocytes, alamarBlue, 72 h; max response: stronger effect = lower value
# Method in brief: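 Stage III–V gametocytes of P. falciparum 3D7 were seeded at 20,000 cells/well onto pre-dispensed compounds. After 72 h, 37 °C, 5% CO2, alamarBlue was added for another 24 h.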
# [20] = Validation screen for small molecules that induce genotoxicity in human embryonic kidney (HEK293T) cells expressing luciferase-tagged ELG1 (AID 493106); further: 0% is about no effect
# Method in brief: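 HEK293T cells expressing luciferase-tagged ELG1 were exposed to compound or DMSO vehicle for 16 hr at 37 °C, 5% CO2. Genotoxic stress raises ELG1 levels, so increased luciferase signal after ONE-Glo addition and 30 min at room temperature marks hits.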
smiles,measurement,setting,value
Oc1ccc(-c2nc(-c3ccc(F)cc3)c(-c3ccncc3)[nH]2)cc1,Potency,[1],inactive
same,Potency,[2],3.04 µM (active)
Nc1nc2ccc(Cl)cc2c2nc(-c3ccco3)nn12,Potency,[3],inactive
same,Potency,[4],inactive
same,Potency,[5],1.3 µM (active)
same,Potency,[6],0.596 µM (active)
N#C/C(=C\c1ccc(O)c(O)c1)C(=O)NCCCNC(=O)/C(C#N)=C/c1ccc(O)c(O)c1,Potency,[7],2.24 µM (active)
same,Potency,[8],0.447 µM (active)
same,Potency,[9],21.2 µM (active)
same,Potency,[10],8.28 µM (active)
same,Potency,[11],10.4 µM (active)
same,Potency,[12],0.849 µM (active)
same,Potency,[13],1.9 µM (active)
CC(=O)/C=C/c1ccccc1,Potency,[14],inactive
CCOC(=O)c1ccccc1N,Potency,[15],inactive
CC(C)COC(=O)c1ccccc1C(=O)OCC(C)C,Potency,[15],inactive
O=c1oc(Cl)c(Cl)c2ccccc12,Potency,[16],5.01 µM (active)
same,Potency,[17],7.52 µM (active)
COc1cc([C@@H]2c3cc4c(cc3[C@H](O)C3COC(=O)[C@@H]32)OCO4)cc(OC)c1OC (some centres undefined),Potency,[16],0.0355 µM (active)
CCCCCCCCCC[Si](C)(C)CCC(=O)NC(Cc1ccc(C)cc1)c1ccccc1 (centres undefined),Potency,[7],3.55 µM (active)
COC1=CC(=O)OC(CCc2ccc3c(c2)OCO3)C1 (centres undefined),Potency,[14],inactive
Nc1nc2[nH]c(=O)cnc2c(=O)[nH]1,Potency,[17],inactive
Oc1ccccc1O,Potency,[18],35.5 µM (active)
same,Potency,[17],11.9 µM (active)
NO,Potency,[18],inactive
COc1ccc2c(c1)CCC1C2CC[C@@]2(C)C1CC[C@@H]2NCCCCCCN1C(=O)C=CC1=O (some centres undefined),max response,[19],27.3%
O=C(O)CNC(=O)C(CS)Cc1ccccc1 (centres undefined),max response,[19],-3.2%
NC1C=CC=C(C(=O)O)C1 (centres undefined),outcome,[20],inactive
Brc1c(Br)c(Br)c2n[nH]nc2c1Br,outcome,[20],inactive
